Where “and” joins values, the source holds several entries; their conditions need not be identical. Identical values can stand only once. Results filed as inconclusive are left out. Calls of active or inactive are those of the source. Unless noted, calls follow the shape of the full dose curve.

We go through nine molecules from PubChem BioAssay (Tox21).

Assay [1] can be described thus: Nuclear factor erythroid 2-related factor 2/antioxidant responsive element (Nrf2/ARE) small molecule agonists: qHTS cell viability counter screen in human keratinocytes (AID 1919968; active = well fitted curve in the direction sought with a large enough effect in the repeat runs; an effect the other way counts as inactive or inconclusive; also: nearly all actives have a fitted effect of over 55% in size; also: potency is read from the fitted curve at half-maximal effect). Put shortly: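 KeratinoSens HaCaT cells, 1,500/well, preincubated 5 h, then exposed to compounds in DMSO for 23 h at 37 C/5% CO2. Viability read as CellTiter-Fluor fluorescence after 1 h, in the same wells as the ARE-luciferase read.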

The target of assay [2] is Gonadotropin-releasing hormone receptor (Homo sapiens) (UniProt P30968). Briefly: Human gonadotropin-releasing hormone receptor (GnRHR) small molecule agonists, calcium flux assay in GnRHR-HEK293 cells (AID 1920063). Also: nearly all actives have a fitted effect of over 35% in size. Put shortly: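 HEK293 cells stably expressing human GnRHR were dye-loaded for 1 h at 37 C. Compound was added in agonist mode and fluorescence (Ex/Em 480/540) recorded kinetically for 3 min. Fifteen concentrations, triplicates.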

The target in assay [3] is KiSS-1 receptor (Homo sapiens) (UniProt Q969F8). Briefly: Human kisspeptin (KISS1R) small molecule agonists, calcium flux assay in KISS1R-HEK293 cells (AID 1920064; active = well fitted curve in the direction sought with a large enough effect in the repeat runs; an effect the other way counts as inactive or inconclusive). Put shortly: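 HEK293 cells stably expressing human KISS1R were loaded with calcium dye for 1 h at 37 C, then given compound; fluorescence (Ex/Em 480/540) was read kinetically for 3 min. Fifteen concentrations, triplicate.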
Background: Calcium assays in cells follow changes in intracellular calcium, usually with a dye or a luminescent sensor.

Assay [4] can be described thus: G protein-coupled receptor (GPCR) small molecule agonists, calcium flux assay: HEK293 wild type cell line counter screen (AID 1920065). Put shortly:
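Wild-type HEK293 cells plated 18 h, loaded with calcium dye 1 h at 37 C, then compounds added in agonist mode (ATP as positive control). Kinetic fluorescence Ex/Em 480/540 recorded 3 min at 1 sec intervals; 15 concentrations, triplicate.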

Assay [5] is described as follows: p53 small molecule agonists, cell-based qHTS assay with human liver microsomes: qHTS cell viability counter screen (AID 1963579). Also: nearly all actives have a fitted effect of over 45% in size. Put shortly: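 After the 460/530 nm beta-lactamase read, CellTiter-Glo was added to the same wells and luminescence measured after 30 min at room temperature, giving viability of p53RE-bla cells treated 16 h with compounds plus microsomes and NADPH.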
In general terms: qHTS replaces the single test concentration by a dilution series.

The nature of assay [6]: p53 small molecule agonists, cell-based qHTS assay with rat liver microsomes: qHTS cell viability counter screen (AID 1963580). Also: nearly all actives have a fitted effect of over 45% in size. Put shortly:
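HCT-116 p53RE-bla, 4,000 cells/well, 5 h pre-incubation; cpd + rat liver microsomes 0.5 mg/mL + NADPH 0.5 mg/mL (final); 16 h, 37 C; CellTiter-Glo, 30 min RT; luminescence.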

A short description of assay [7]: p53 small molecule agonists, cell-based qHTS assay: qHTS cell viability counter screen (AID 1963581). Also: nearly all actives have a fitted effect of over 45% in size. Also: potency is read from the fitted curve at half-maximal effect. Put shortly: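 p53RE-bla HCT-116 cells, compounds added 5 h after plating and incubated 16 h at 37 C. Cytotoxicity measured in the same wells as intracellular ATP by CellTiter-Glo luminescence after 30 min at room temperature.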
Assay [8] deals with 5-hydroxytryptamine receptor 2A (Homo sapiens) (UniProt P28223). Briefly: 5-hydroxytryptamine receptor 2A (HTR2A) small molecule antagonists, cell-based qHTS assay (AID 1963586). Also: nearly all actives have a fitted effect of over 45% in size. Put shortly:
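Antagonist-mode intracellular calcium assay: DOI (4 nM) added after 5 min compound pre-incubation at room temperature to dye-loaded HTR2A-CHO cells. Fluorescence followed for 3 min, sampled every second.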

For assay [9] the target is unchanged. The assay can be described thus: 5-hydroxytryptamine receptor 2A (HTR2A) small molecule agonists, cell-based qHTS assay (AID 1963587). Also: nearly all actives have a fitted effect of over 30% in size. Put shortly:
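Kinetic calcium-flux fluorescence (2 min, 1 sec intervals) after compound addition in agonist mode. HTR2A-CHO cells were cultured 18 h, then dye-loaded 1 h at 37 C.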

In assay [10] the target is Muscarinic acetylcholine receptor M1 (Homo sapiens) (UniProt P11229). The assay can be described thus: Cholinergic receptor muscarinic 1 (CHRM1) small molecule antagonists, cell-based qHTS assay (AID 1963588). Also: nearly all actives have a fitted effect of over 40% in size. Put shortly: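 CHRM1-CHO calcium-flux assay, antagonist mode. Cells were seeded 18 h, dye-loaded 1 h at 37 C and given compound for 5 min at RT, then acetylcholine was added at 50nM. FDSS fluorescence was read 3 min; 15 concentrations, three runs.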

Assay [11] has the same target. Briefly: Cholinergic receptor muscarinic 1 (CHRM1) small molecule agonists, cell-based qHTS assay (AID 1963589). Also: nearly all actives have a fitted effect of over 35% in size. Put shortly: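 CHO cells stably expressing human CHRM1 were loaded with calcium dye for 1 h at 37 C, then compound was added in agonist mode. Intracellular calcium fluorescence was followed kinetically at 1 s intervals. Fifteen concentrations were tested in three independent runs.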

Assay [12] can be described thus: cAMP Responsive Elements (CRE) small molecule agonists, cell-based qHTS assay (AID 1963590). Put shortly: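 CRE-bla HEK 293T cells, 2,000/well in DMEM with 10% dialyzed FBS and 25 mM HEPES, pre-incubated 18 h at 37 C, then exposed to compound 3 h at 37 C. Beta-lactamase reporter read with LiveBLAzer B/G FRET substrate after 2 h at room temperature.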
Assay [13] is described as follows: cAMP Responsive Elements (CRE) small molecule antagonists, cell-based qHTS assay (AID 1963591; active = well fitted inhibition curve with a large enough effect in the signal ratio in the repeat runs, not every such curve was filed as active; the % refers to the signal ratio). Put shortly: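 CRE-bla HEK293T cells plated 18 h, then given compound plus NKH477 at 0.25 uM final for 3 h at 37C. Beta-lactamase reporter read with LiveBLAzer B/G FRET substrate after 2 h at room temperature.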
In assay [14] the target is Beta-2 adrenergic receptor (Homo sapiens) (UniProt P07550). Briefly: Adrenergic beta2 receptor (ADRB2) small molecule antagonists, cell-based qHTS assay (AID 1963592). Also: series mostly up to about 92 µM; nearly all actives have a fitted effect of over 50% in size. Put shortly: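 Cells (CHO, stable ADRB2 overexpression) incubated 18-20hr at 37C; compounds added from DMSO; agonist mix (1nM isoproterenol, 100uM IBMX, 25uM Ro-20-1724) added; 0.5hr RT; d2-cAMP and anti-cAMP-cryptate added; 1hr RT; 665/615 nm read.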

The target is the same in assay [15]. The assay can be described thus: Adrenergic beta2 receptor (ADRB2) small molecule agonists, cell-based qHTS assay (AID 1963593).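 Also: CHO cells stably overexpressing human ADRB2.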 Put shortly:
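CHO cells stably over-expressing ADRB2 were plated overnight at 37C, then dosed with compounds plus a stimulation mix containing 100uM IBMX and 25uM Ro-20-1724 for 0.5hr at room temperature. cAMP was measured by HTRF competition, 1hr.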

Assay [16] addresses D(2) dopamine receptor (Homo sapiens) (UniProt P14416). The assay can be described thus: Dopamine D2 receptor (DRD2) small molecule agonists, cell-based qHTS assay (AID 1963594). Also: nearly all actives have a fitted effect of over 35% in size. Put shortly: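 cAMP accumulation in DRD2-HEK293 cells measured by HTRF after 1 h detection; compounds added 10 min before NKH477 (200nM […]) forskolin-analogue stimulation, 30 min at room temperature, with Ro20-1724 present at 0.1 mM final.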

For assay [17] the target is unchanged. The assay can be described thus: Dopamine D2 receptor (DRD2) small molecule antagonists, cell-based qHTS assay (AID 1963595; active = well fitted inhibition curve with a large enough effect in the signal ratio in the repeat runs, with a control signal flat; the % refers to the signal ratio). Put shortly:
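Readout: HTRF cAMP, cAMP-d2 competing with cellular cAMP for anti-cAMP cryptate, read after 1 h. Cells: DRD2-HEK293. Conditions: 0.1 mM Ro20-1724, 12 nM quinpirole, 200 nM NKH477, 30 min RT.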

Assay [18] can be described thus: p53 small molecule agonists, cell-based qHTS assay with human liver microsomes (AID 1963577).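 Also: p53 response element beta-lactamase reporter cells with liver microsomes plus NADPH.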 Put shortly: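 Steps: plate p53RE-bla cells, incubate 5 h at 37 C; add compound in DMSO; add microsomes (0.5 mg/mL final) and NADPH (0.5 mg/mL final); incubate 16 h at 37 C; add LiveBLAzer, 2 h RT; read fluorescence.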
Assay [19] is described as follows: p53 small molecule agonists, cell-based qHTS assay with rat liver microsomes (AID 1963578). Put shortly:
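Metabolic activation is supplied by rat liver microsomes with NADPH (each 0.5 mg/mL final). p53RE-bla cells incubate with compound 16 h at 37 C; reporter activity is measured by LiveBLAzer fluorescence.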

Assay [20] is described as follows: p53 small molecule agonists, cell-based qHTS assay (AID 1963582; active = well fitted activation curve with a large enough effect in the signal ratio in the repeat runs, not every such curve was filed as active; the % refers to the signal ratio). Put shortly: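 p53RE-bla reporter cells, compounds added in DMSO after 5 h plating, incubated 16 h at 37 C. Beta-lactamase read via 2 h room-temperature LiveBLAzer B/G FRET substrate, fluorescence intensity.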

Sequence of D(2) dopamine receptor (Homo sapiens) (P14416 whole entry, looked up): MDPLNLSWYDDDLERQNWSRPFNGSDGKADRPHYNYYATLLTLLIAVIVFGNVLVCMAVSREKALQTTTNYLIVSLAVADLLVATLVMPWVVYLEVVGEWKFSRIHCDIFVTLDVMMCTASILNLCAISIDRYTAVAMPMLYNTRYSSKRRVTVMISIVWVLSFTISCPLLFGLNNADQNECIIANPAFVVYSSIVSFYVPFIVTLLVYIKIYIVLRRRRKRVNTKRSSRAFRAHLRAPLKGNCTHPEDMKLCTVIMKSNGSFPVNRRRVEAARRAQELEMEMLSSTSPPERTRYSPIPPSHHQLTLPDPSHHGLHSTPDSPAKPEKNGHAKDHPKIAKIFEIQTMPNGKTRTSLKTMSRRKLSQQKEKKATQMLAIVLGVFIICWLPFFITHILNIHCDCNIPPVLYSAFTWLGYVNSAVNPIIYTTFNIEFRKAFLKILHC
Sequence of Muscarinic acetylcholine receptor M1 (Homo sapiens) (P11229 whole entry, looked up): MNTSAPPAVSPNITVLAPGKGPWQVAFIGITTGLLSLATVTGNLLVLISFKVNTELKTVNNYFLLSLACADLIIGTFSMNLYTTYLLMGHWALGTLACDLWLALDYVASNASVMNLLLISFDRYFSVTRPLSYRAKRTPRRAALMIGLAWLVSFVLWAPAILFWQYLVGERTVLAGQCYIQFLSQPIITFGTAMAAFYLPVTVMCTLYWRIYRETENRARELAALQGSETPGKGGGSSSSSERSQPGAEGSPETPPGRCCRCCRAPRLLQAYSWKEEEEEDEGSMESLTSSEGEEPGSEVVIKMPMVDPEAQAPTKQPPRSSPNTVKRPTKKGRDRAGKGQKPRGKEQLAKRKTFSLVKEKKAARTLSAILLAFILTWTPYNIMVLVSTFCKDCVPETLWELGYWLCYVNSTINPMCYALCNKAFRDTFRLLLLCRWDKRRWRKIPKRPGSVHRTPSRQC
Sequence of KiSS-1 receptor (Homo sapiens) (Q969F8 whole entry, looked up): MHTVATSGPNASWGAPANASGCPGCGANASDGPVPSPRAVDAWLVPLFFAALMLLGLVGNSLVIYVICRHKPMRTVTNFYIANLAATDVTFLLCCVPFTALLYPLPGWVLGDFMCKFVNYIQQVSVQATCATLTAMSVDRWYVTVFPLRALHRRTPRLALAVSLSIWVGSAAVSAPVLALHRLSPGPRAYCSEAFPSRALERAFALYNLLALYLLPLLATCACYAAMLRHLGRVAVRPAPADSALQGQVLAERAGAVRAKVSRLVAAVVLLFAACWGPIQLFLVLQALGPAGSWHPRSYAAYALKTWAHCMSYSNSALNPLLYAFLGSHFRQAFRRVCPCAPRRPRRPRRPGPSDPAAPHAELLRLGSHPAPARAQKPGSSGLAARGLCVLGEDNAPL
Sequence of 5-hydroxytryptamine receptor 2A (Homo sapiens) (P28223 whole entry, looked up): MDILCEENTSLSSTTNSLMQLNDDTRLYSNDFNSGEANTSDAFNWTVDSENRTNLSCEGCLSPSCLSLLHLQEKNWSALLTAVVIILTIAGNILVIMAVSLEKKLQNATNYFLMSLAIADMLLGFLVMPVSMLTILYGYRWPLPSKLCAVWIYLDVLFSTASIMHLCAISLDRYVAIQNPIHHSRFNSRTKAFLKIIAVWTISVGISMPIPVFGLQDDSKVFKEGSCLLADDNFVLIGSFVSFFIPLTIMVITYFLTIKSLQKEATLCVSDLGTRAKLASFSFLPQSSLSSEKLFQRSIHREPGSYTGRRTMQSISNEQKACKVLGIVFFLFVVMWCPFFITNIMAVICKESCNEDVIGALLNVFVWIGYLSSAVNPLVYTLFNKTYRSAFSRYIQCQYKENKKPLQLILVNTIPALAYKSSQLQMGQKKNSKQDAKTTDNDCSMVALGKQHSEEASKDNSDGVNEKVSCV
Sequence of Beta-2 adrenergic receptor (Homo sapiens) (P07550 whole entry, looked up): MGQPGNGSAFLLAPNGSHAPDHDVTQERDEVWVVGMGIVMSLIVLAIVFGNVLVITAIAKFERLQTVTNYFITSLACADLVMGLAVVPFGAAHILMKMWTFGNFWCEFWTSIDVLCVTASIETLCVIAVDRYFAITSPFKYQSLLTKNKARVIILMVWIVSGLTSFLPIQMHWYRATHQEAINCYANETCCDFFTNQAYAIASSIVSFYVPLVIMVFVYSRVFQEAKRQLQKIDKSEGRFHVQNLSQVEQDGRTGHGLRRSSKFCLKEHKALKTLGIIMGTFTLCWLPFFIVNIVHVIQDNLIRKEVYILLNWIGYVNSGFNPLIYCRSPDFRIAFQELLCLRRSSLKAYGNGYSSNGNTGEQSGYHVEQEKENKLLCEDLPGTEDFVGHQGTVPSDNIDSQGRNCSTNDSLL
Sequence of Gonadotropin-releasing hormone receptor (Homo sapiens) (P30968 whole entry, looked up): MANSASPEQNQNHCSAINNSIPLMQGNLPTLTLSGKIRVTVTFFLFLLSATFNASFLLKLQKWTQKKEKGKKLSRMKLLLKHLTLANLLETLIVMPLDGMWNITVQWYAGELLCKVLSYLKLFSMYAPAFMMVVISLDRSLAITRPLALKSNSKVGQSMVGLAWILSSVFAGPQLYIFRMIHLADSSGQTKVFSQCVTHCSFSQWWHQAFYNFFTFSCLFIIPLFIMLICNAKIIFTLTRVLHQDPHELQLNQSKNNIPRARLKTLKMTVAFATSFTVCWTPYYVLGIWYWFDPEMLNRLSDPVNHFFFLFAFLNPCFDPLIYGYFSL

Consider `CN1C(=O)CCS(=O)(=O)C1c1ccc(Cl)cc1` (stereo not drawn), for which the Potency entry in [1], in assay [2], in assay [3], in assay [4], in assay [5] and in assay [6] was “inactive” each time. Besides, the Potency result in assay [7], in [8], in [9], in [10], in assay [11] and in assay [12] was “inactive” throughout. For the same molecule, the Potency entry in assay [13], in assay [14], in assay [15], in assay [16] and in assay [17] was “inactive” each time.

For the molecule `[Cd+2].[Cl-].[Cl-]`, the Potency in [1] is 27.5 µM (active) and 43.3 µM (active); in assay [7] it was 36.7 µM (active). Besides, the Potency entry in [2], in assay [3], in [4], in assay [5], in [6] and in [9] was “inactive” throughout. The Potency entry in assay [10], in [11], in [12], in [14], in [16] and in assay [17] was “inactive” throughout.

Take `C1CC2OC2CC1C1CO1` (stereo not drawn): the Potency entry in assay [1], in assay [2], in assay [3], in assay [4], in assay [18] and in assay [19] was “inactive” in each case. Also, the Potency entry in assay [5], in assay [7], in [20], in assay [8], in assay [9] and in assay [10] was “inactive” in each case. For the same molecule, the Potency entry in assay [11], in assay [12], in assay [13], in assay [14], in [15] and in [17] was “inactive” each time.

`O=C(O)CF`: the Potency result in assay [1], in [2], in assay [3], in [4], in assay [5] and in [6] was “inactive” throughout. Further, the Potency result in assay [7], in assay [8], in [9], in assay [12], in assay [13] and in assay [14] was “inactive” each time. Also, the Potency entry in assay [16] and in [17] was “inactive” throughout.

As to `Clc1nc(Cl)nc(Cl)n1`, the Potency entry in assay [1], in [2], in assay [3], in [4], in [18] and in assay [5] was “inactive” throughout. The Potency entry in [6], in assay [7], in assay [20], in [9], in assay [10] and in [11] was “inactive” each time. In addition, the Potency entry in [12], in assay [13], in [14], in assay [16] and in assay [17] was “inactive” in each case.

`O=C(O)Cc1ccccc1`: the Potency result in assay [1], in [2], in [3], in [4], in assay [5] and in assay [6] was “inactive” throughout. For the same molecule, the Potency entry in assay [7], in assay [8], in assay [9], in assay [11], in assay [12] and in [13] was “inactive” in each case. Further, the Potency entry in assay [14], in assay [16] and in [17] was “inactive” in each case.

As to `Nc1ccncc1`, the Potency result in assay [1], in assay [2], in [3], in [4], in [19] and in assay [5] was “inactive” in each case. In addition, the Potency entry in [6], in assay [20], in [8], in [9], in [11] and in [12] was “inactive” each time. Further, the Potency result in assay [13], in assay [14], in assay [15] and in assay [16] was “inactive” throughout.

For `S=c1[nH]c2ccccc2[nH]1`, the Potency entry in assay [1], in [2], in [3], in [4], in assay [18] and in [19] was “inactive” each time. In addition, the Potency entry in [5], in assay [6], in assay [7], in assay [8], in [9] and in assay [10] was “inactive” throughout. The Potency entry in assay [11], in assay [12], in assay [13], in assay [14] and in assay [16] was “inactive” each time.

With `CNC(C)(C)Cc1ccccc1`, the Potency entry in [1], in assay [2], in [3], in [4], in assay [19] and in assay [6] was “inactive” each time. The Potency entry in [7], in assay [8], in assay [9], in [10], in assay [11] and in assay [12] was “inactive” each time. Also, the Potency entry in [13], in assay [14] and in assay [16] was “inactive” throughout.
